About 79,000 compounds went through this panel and 15% of them were active in at least one assay; those are over-represented in the sample as a whole. Calls of active or inactive are those of the source. Cut-off read from the data, not from the text of the source: active = growth inhibition above about 70%; inactive = the rest.
Tests used:
[1] = NCI Yeast Anticancer Drug Screen. Data for the rad52 strain (AID 147);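 note: 0% = growth of vehicle-treated control cultures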; conditions: S. cerevisiae rad52 mutant growth inhibition, active compounds read high
Method in brief: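 Growth of repair-deficient yeast cells was compared between compound-treated and vehicle-treated cultures to give percent inhibition.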

[2] = NCI Yeast Anticancer Drug Screen. Data for the wt1 strain (AID 149);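 note: 0% = growth of vehicle-treated wt1 cultures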; conditions: S. cerevisiae wt1 strain (SPY 50644) growth inhibition, active compounds read high
Method in brief: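 Growth inhibition read against vehicle controls after compound exposure of the wt1 yeast strain.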

[3] = NCI Yeast Anticancer Drug Screen. Data for the rad50EPP+ strain (AID 151);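 note: 0% = growth of vehicle-treated control cultures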; conditions: S. cerevisiae rad50 mutant strain, active compounds read high
Method in brief: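 Measured: growth inhibition of rad50EPP+ yeast. Reference: vehicle-treated controls. Screen uses strains with defined genetic alterations in DNA damage repair or cell cycle control.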

[4] = NCI Yeast Anticancer Drug Screen. Data for the mgt1 strain (AID 153); conditions: S. cerevisiae mgt1 mutant growth inhibition, active compounds read high
Method in brief: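 Compounds were applied to mgt1 mutant yeast, and growth was then compared against vehicle-treated control cultures to give percent inhibition.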

[5] = NCI Yeast Anticancer Drug Screen. Data for the rad50 strain (AID 155);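 note: 0% = growth of vehicle-only cultures of the same strain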; conditions: S. cerevisiae rad50 strain growth inhibition, active compounds read high
Method in brief: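 Readout: growth inhibition relative to vehicle-treated cultures. Compound exposure was carried out in a genetically defined yeast strain deficient in DNA damage repair.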

[6] = NCI Yeast Anticancer Drug Screen. Data for the mec2-1 strain (AID 157); conditions: S. cerevisiae mec2-1 strain, active compounds read high
Method in brief: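 Compounds were applied to mec2-1 yeast cells. Their growth was then compared with that of vehicle-treated cultures to give growth inhibition.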

[7] = NCI Yeast Anticancer Drug Screen. Data for the rad14 strain (AID 159);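 note: 0% = growth of vehicle-treated control cultures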; conditions: S. cerevisiae rad14 strain growth inhibition, active compounds read high
Method in brief: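 Growth inhibition vs vehicle controls; genetically altered yeast strain (DNA damage repair defect) treated with test compounds.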

[8] = NCI Yeast Anticancer Drug Screen. Data for the sgs1 mgt1 strain (AID 161);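 note: 0% = growth of cultures given vehicle only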; conditions: S. cerevisiae sgs1 mgt1 strain, active compounds read high
Method in brief: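 Growth of a repair-deficient yeast mutant was monitored after compound treatment and expressed as inhibition relative to vehicle-treated cultures.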

[9] = NCI Yeast Anticancer Drug Screen. Data for the CLN2oe strain (AID 163);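 note: 0% = growth of vehicle-only control cultures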; conditions: S. cerevisiae CLN2oe strain, active compounds read high
Method in brief: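 Cells of an engineered yeast line with disturbed cell-cycle regulation are treated with compound. Inhibition of growth is then calculated relative to the vehicle-treated reference.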

[10] = NCI Yeast Anticancer Drug Screen. Data for the cln2 rad14 strain (AID 165);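 note: 0% = growth equal to vehicle treated cultures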; conditions: S. cerevisiae cln2 rad14 strain, active compounds read high
Method in brief: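 Strain: cln2 rad14 yeast, altered in cell cycle control and DNA damage repair. Read-out: growth inhibition vs vehicle.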

[11] = NCI Yeast Anticancer Drug Screen. Data for the bub3 strain (AID 167); conditions: S. cerevisiae bub3 mutant strain, active compounds read high
Method in brief: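 Readout: yeast growth inhibition, expressed relative to vehicle-only wells. The test organism is a mutant strain from a panel with lesions in DNA repair or checkpoint genes.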

[12] = NCI Yeast Anticancer Drug Screen. Data for the wt2 strain (AID 169);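 note: 0% = growth of vehicle-treated yeast cultures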; conditions: S. cerevisiae wt2 strain growth inhibition, active compounds read high
Method in brief: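 Growth of compound-treated yeast is measured and expressed as inhibition relative to vehicle-only controls.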

[13] = NCI Yeast Anticancer Drug Screen. Data for the mlh1 strain (AID 171);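 note: 0% = growth of vehicle-treated control cultures of the same strain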; conditions: S. cerevisiae mlh1 strain growth inhibition, active compounds read high
Method in brief: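 Test agents were incubated with yeast bearing a defined DNA damage repair or cell cycle control alteration; values are growth inhibition normalised to vehicle-treated cultures.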

[14] = NCI Yeast Anticancer Drug Screen. Data for the sgs1 strain (AID 173);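 note: 0% = growth of vehicle-only control cultures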; conditions: S. cerevisiae sgs1 mutant, active compounds read high
Method in brief: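 Strain with an altered DNA repair or cell cycle pathway exposed to compound. Growth then measured. Value = inhibition versus vehicle control.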

[15] = NCI Yeast Anticancer Drug Screen. Data for the mlh1 rad18 strain (AID 175); conditions: S. cerevisiae mlh1 rad18 strain growth inhibition, active compounds read high
Method in brief: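 A repair-deficient yeast strain is exposed to test compound, and growth is scored relative to vehicle-treated controls.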

[16] = NCI Yeast Anticancer Drug Screen. Data for the rad18 strain (AID 177); conditions: S. cerevisiae rad18 mutant growth inhibition, active compounds read high
Method in brief: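 DNA-repair-defective yeast; compound treatment; growth inhibition scored against vehicle.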

[17] = at 5.0 µM (retest, dose inferred, filed as 0.5)
[18] = at 50.0 µM (retest, dose inferred, filed as 5.0)

Measured: growth inhibition

CCC1(O)C(=O)OCc2c1cc1n(c2=O)Cc2cc3cc(Cl)ccc3nc2-1 (stereo not drawn)
inactive: [2]; at 1.2 µM 3% | [2]; at 3.7 µM 0% | [2]; at 11.0 µM 16% | [2]; at 33.0 µM 43% | [2]; at 100.0 µM 65% | [4]; at 1.2 µM 13% | [4]; at 3.7 µM 19% | [4]; at 11.0 µM 30% | [4]; at 33.0 µM 57% | [4]; at 100.0 µM 67% | [6]; at 1.2 µM 60% | [7]; at 1.2 µM 12% | [7]; at 3.7 µM 19% | [7]; at 11.0 µM 35% | [7]; at 33.0 µM 59% | [7]; at 100.0 µM 69% | [8]; [17] 62% | [8]; at 50.0 µM 40.2% | [9]; at 1.2 µM 6% | [9]; at 3.7 µM 14% | [9]; at 11.0 µM 33% | [9]; at 33.0 µM 47% | [9]; at 100.0 µM 59% | [10]; [17] 24% | [10]; [18] 48% | [10]; at 50.0 µM 45.9% | [11]; at 1.2 µM -6% | [11]; at 3.7 µM 6% | [11]; [17] -2% | [11]; at 11.0 µM 24% | [11]; at 33.0 µM 44% | [11]; [18] 31% | [11]; at 50.0 µM -5.7% | [11]; at 100.0 µM 62% | [12]; at 1.2 µM 4% | [12]; at 3.7 µM 19% | [12]; at 11.0 µM 20% | [12]; at 33.0 µM 31% | [12]; at 100.0 µM 47% | [13]; at 1.2 µM 3% | [13]; at 3.7 µM 8% | [13]; at 11.0 µM 36% | [13]; at 33.0 µM 65% | [14]; at 1.2 µM 31% | [14]; at 3.7 µM 46% | [14]; at 11.0 µM 69% | [15]; [17] 45% | [15]; [18] 60% | [15]; at 50.0 µM 52.5% | [16]; at 1.2 µM 14% | [16]; at 3.7 µM 14% | [16]; at 11.0 µM 34% | [16]; at 33.0 µM 64%
active: [1]; at 1.2 µM 94% | [1]; at 3.7 µM 95% | [1]; at 11.0 µM 95% | [1]; at 33.0 µM 95% | [1]; at 100.0 µM 92% | [3]; at 1.2 µM 92% | [3]; at 3.7 µM 93% | [3]; at 11.0 µM 94% | [3]; at 33.0 µM 92% | [3]; at 100.0 µM 88% | [5]; at 1.2 µM 96% | [5]; at 3.7 µM 94% | [5]; [17] 97% | [5]; at 11.0 µM 95% | [5]; at 33.0 µM 93% | [5]; [18] 92% | [5]; at 50.0 µM 93.7% | [5]; at 100.0 µM 78% | [6]; at 3.7 µM 88% | [6]; [17] 87% | [6]; at 11.0 µM 93% | [6]; at 33.0 µM 92% | [6]; [18] 88% | [6]; at 50.0 µM 92.7% | [6]; at 100.0 µM 89% | [8]; [18] 84% | [13]; at 100.0 µM 74% | [14]; at 33.0 µM 83% | [14]; at 100.0 µM 80% | [16]; at 100.0 µM 71%

From PubChem BioAssay (NCI)
